Laboratory results published in PubChem BioAssay AID1159580 (chemical genetic matrix, 2015).
The whole screen tested about 5,500 compounds, of which about 2,000 (36%) were called active. Inconclusive results (about 18%) are left out. No stated cut-off is given here; in the data, active means normalized growth mostly below about 0.91 (no sharp cut-off); inconclusive means no clear call, values can overlap the other calls; inactive means mostly above about 0.92. The list shows a part of the results.

Assay: chemical genetic growth profiling, strain panel (AID 1159580);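 further: tested at 20 µM; growth read once vehicle control cultures reached saturation at 30 °C; 1 = growth at the plate median or of vehicle wells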
Settings: S. cerevisiae deletion strains, growth OD

Measured: normalized growth

CN(C)C(N)=NCCC[C@H](N)C(=O)O
inactive: locus YAL013W, strain DEP1, stronger effect = lower value 1 | locus YAL040C, strain CLN3, stronger effect = lower value 0.998 | locus YCL061C, strain MRC1 (second series), stronger effect = lower value 1.01 | locus YDR150W, strain NUM1, stronger effect = lower value 0.997 | locus YDR363W, strain ESC2, stronger effect = lower value 1.04 | locus YER002W, strain NOP16, stronger effect = lower value 0.979 | locus YJR075W, strain HOC1, stronger effect = lower value 1.01 | locus YMR307W, strain GAS1, stronger effect = lower value 1.01 | locus YNL128W, strain TEP1, stronger effect = lower value 0.988 | locus YNL175C, strain NOP13, stronger effect = lower value 1 | locus YNL197C, strain WHI3, stronger effect = lower value 1.02 | locus YNL224C, strain SQS1, stronger effect = lower value 0.984 | locus YOR083W, strain WHI5 (second series), stronger effect = lower value 0.988 | locus YPL055C, strain LGE1, stronger effect = lower value 1.03 | locus YPL241C, strain CIN2, stronger effect = lower value 1
